# According to the supplement of paper PMC6992640:
# System: WHIM30 (cells of a triple-negative basal-like breast cancer xenograft)
# Test: cell viability of combination (% of vehicle); higher = less cytotoxic
# Details: 1 µM; 72 h; partner dose: 10 nM
# Protocol: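 PDX cells were treated for 72 h with each drug at 1 µM plus carfilzomib (10 nM; 100 nM for WHIM2). Luciferase viability is expressed as percent of vehicle.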
row,SMILES,cell viability of combination
1,CC(C)C(=O)OCC(=O)[C@@]12O[C@H](C3CCCCC3)O[C@@H]1C[C@H]1[C@@H]3CCC4=CC(=O)C=C[C@]4(C)[C@H]3[C@@H](O)C[C@@]12C [Ciclesonide] + CC(C)C[C@H](NC(=O)[C@H](CCc1ccccc1)NC(=O)CN1CCOCC1)C(=O)N[C@@H](Cc1ccccc1)C(=O)N[C@@H](CC(C)C)C(=O)[C@@]1(C)CO1 [Carfilzomib],31.2
2,CCOc1cc2ncc(C#N)c(Nc3ccc(OCc4ccccn4)c(Cl)c3)c2cc1NC(=O)C=CCN(C)C [Neratinib (HKI-272)] + CC(C)C[C@H](NC(=O)[C@H](CCc1ccccc1)NC(=O)CN1CCOCC1)C(=O)N[C@@H](Cc1ccccc1)C(=O)N[C@@H](CC(C)C)C(=O)[C@@]1(C)CO1 [Carfilzomib],17.5
3,CC1CC(=O)NN=C1c1ccc(NN=C(C#N)C#N)cc1 (stereo not given) [Levosimendan] + CC(C)C[C@H](NC(=O)[C@H](CCc1ccccc1)NC(=O)CN1CCOCC1)C(=O)N[C@@H](Cc1ccccc1)C(=O)N[C@@H](CC(C)C)C(=O)[C@@]1(C)CO1 [Carfilzomib],21.5
4,CNC(=O)c1cc(Oc2ccc(NC(=O)Nc3ccc(Cl)c(C(F)(F)F)c3)c(F)c2)ccn1.Cl [Regorafenib hydrochloride] + CC(C)C[C@H](NC(=O)[C@H](CCc1ccccc1)NC(=O)CN1CCOCC1)C(=O)N[C@@H](Cc1ccccc1)C(=O)N[C@@H](CC(C)C)C(=O)[C@@]1(C)CO1 [Carfilzomib],32.8
5,CCCCCCCCc1ccc(CCC(N)(CO)CO)cc1.Cl [Fingolimod (FTY720)] + CC(C)C[C@H](NC(=O)[C@H](CCc1ccccc1)NC(=O)CN1CCOCC1)C(=O)N[C@@H](Cc1ccccc1)C(=O)N[C@@H](CC(C)C)C(=O)[C@@]1(C)CO1 [Carfilzomib],16.7
6,CN1CCN(CCOc2cc(OC3CCOCC3)c3c(Nc4c(Cl)ccc5c4OCO5)ncnc3c2)CC1 [Saracatinib (AZD0530)] + CC(C)C[C@H](NC(=O)[C@H](CCc1ccccc1)NC(=O)CN1CCOCC1)C(=O)N[C@@H](Cc1ccccc1)C(=O)N[C@@H](CC(C)C)C(=O)[C@@]1(C)CO1 [Carfilzomib],21.1
7,CCN(CC)CCCC(C)Nc1ccnc2cc(Cl)ccc12.O=P(O)(O)O.O=P(O)(O)O (stereo not given) [Chloroquine diphosphate] + CC(C)C[C@H](NC(=O)[C@H](CCc1ccccc1)NC(=O)CN1CCOCC1)C(=O)N[C@@H](Cc1ccccc1)C(=O)N[C@@H](CC(C)C)C(=O)[C@@]1(C)CO1 [Carfilzomib],13.5
8,N.N.O=C([O-])C1(C(=O)[O-])CCC1.[Pt+2] [Carboplatin] + CC(C)C[C@H](NC(=O)[C@H](CCc1ccccc1)NC(=O)CN1CCOCC1)C(=O)N[C@@H](Cc1ccccc1)C(=O)N[C@@H](CC(C)C)C(=O)[C@@]1(C)CO1 [Carfilzomib],22.9
9,COC(=O)NC(C(=O)NC(Cc1ccccc1)C(O)CN(Cc1ccc(-c2ccccn2)cc1)NC(=O)C(NC(=O)OC)C(C)(C)C)C(C)(C)C (stereo not given) [Atazanavir] + CC(C)C[C@H](NC(=O)[C@H](CCc1ccccc1)NC(=O)CN1CCOCC1)C(=O)N[C@@H](Cc1ccccc1)C(=O)N[C@@H](CC(C)C)C(=O)[C@@]1(C)CO1 [Carfilzomib],24.5
10,Nc1ncn(C2OC(CO)C(O)C2O)c(=O)n1 (stereo not given) [5-Azacytidine] + CC(C)C[C@H](NC(=O)[C@H](CCc1ccccc1)NC(=O)CN1CCOCC1)C(=O)N[C@@H](Cc1ccccc1)C(=O)N[C@@H](CC(C)C)C(=O)[C@@]1(C)CO1 [Carfilzomib],20.7
11,CNC(=O)c1cc(Oc2ccc(NC(=O)Nc3ccc(Cl)c(C(F)(F)F)c3)c(F)c2)ccn1 [Regorafenib] + CC(C)C[C@H](NC(=O)[C@H](CCc1ccccc1)NC(=O)CN1CCOCC1)C(=O)N[C@@H](Cc1ccccc1)C(=O)N[C@@H](CC(C)C)C(=O)[C@@]1(C)CO1 [Carfilzomib],22.4
12,C=C1C(=CC=C2CCCC3(C)C2CCC3C(C)CCCC(C)C)CC(O)CC1O (stereo not given) [Alfacalcidol] + CC(C)C[C@H](NC(=O)[C@H](CCc1ccccc1)NC(=O)CN1CCOCC1)C(=O)N[C@@H](Cc1ccccc1)C(=O)N[C@@H](CC(C)C)C(=O)[C@@]1(C)CO1 [Carfilzomib],16.6
13,CC(C)(C)Cn1c(N)nc2ccc(-c3[nH]c(C(C)(C)C)nc3-c3ccc(F)cc3)nc21.CS(=O)(=O)O.CS(=O)(=O)O + CC(C)C[C@H](NC(=O)[C@H](CCc1ccccc1)NC(=O)CN1CCOCC1)C(=O)N[C@@H](Cc1ccccc1)C(=O)N[C@@H](CC(C)C)C(=O)[C@@]1(C)CO1 [Carfilzomib],14.4
14,CC(C)(C)NC(=O)C1CC2CCCCC2CN1CC(O)C(Cc1ccccc1)NC(=O)C(CC(N)=O)NC(=O)c1ccc2ccccc2n1.CS(=O)(=O)O (stereo not given) [Saquinavir mesylate] + CC(C)C[C@H](NC(=O)[C@H](CCc1ccccc1)NC(=O)CN1CCOCC1)C(=O)N[C@@H](Cc1ccccc1)C(=O)N[C@@H](CC(C)C)C(=O)[C@@]1(C)CO1 [Carfilzomib],22.9
15,CCCCCOc1ccc(-c2ccc(-c3ccc(C(=O)N[C@H]4C[C@@H](O)[C@@H](O)NC(=O)[C@@H]5[C@@H](O)[C@@H](C)CN5C(=O)[C@H]([C@@H](C)O)NC(=O)[C@H]([C@H](O)[C@@H](O)c5ccc(O)cc5)NC(=O)[C@@H]5C[C@@H](O)CN5C(=O)[C@H]([C@@H](C)O)NC4=O)cc3)cc2)cc1 [Anidulafungin] + CC(C)C[C@H](NC(=O)[C@H](CCc1ccccc1)NC(=O)CN1CCOCC1)C(=O)N[C@@H](Cc1ccccc1)C(=O)N[C@@H](CC(C)C)C(=O)[C@@]1(C)CO1 [Carfilzomib],16.7
16,CC[C@@]1(O)C(=O)OCc2c1cc1n(c2=O)Cc2cc3c(CN(C)C)c(O)ccc3nc2-1.Cl [Topotecan HCl] + CC(C)C[C@H](NC(=O)[C@H](CCc1ccccc1)NC(=O)CN1CCOCC1)C(=O)N[C@@H](Cc1ccccc1)C(=O)N[C@@H](CC(C)C)C(=O)[C@@]1(C)CO1 [Carfilzomib],7.58
17,COc1ccc2c(O[C@H]3CC4C(=O)N(C)CCCC/C=C\[C@H]5C[C@@]5(C(=O)NS(=O)(=O)C5CC5)NC(=O)[C@@H]4C3)cc(-c3nc(C(C)C)cs3)nc2c1C (stereo not given in full) [Simeprevir] + CC(C)C[C@H](NC(=O)[C@H](CCc1ccccc1)NC(=O)CN1CCOCC1)C(=O)N[C@@H](Cc1ccccc1)C(=O)N[C@@H](CC(C)C)C(=O)[C@@]1(C)CO1 [Carfilzomib],22.1
18,C=C1C(=CC=C2CCCC3(C)C2CCC3C(C)C=CC(C)C(C)C)CC(O)CC1O (stereo not given) [Doxercalciferol] + CC(C)C[C@H](NC(=O)[C@H](CCc1ccccc1)NC(=O)CN1CCOCC1)C(=O)N[C@@H](Cc1ccccc1)C(=O)N[C@@H](CC(C)C)C(=O)[C@@]1(C)CO1 [Carfilzomib],17
19,CC(O)C(=O)O.CC(O)C(=O)O.CN1CCN(c2ccc3c(c2)NC(=C2C(=O)N=c4cccc(F)c4=C2N)N3)CC1 [Dovitinib Dilactic acid] + CC(C)C[C@H](NC(=O)[C@H](CCc1ccccc1)NC(=O)CN1CCOCC1)C(=O)N[C@@H](Cc1ccccc1)C(=O)N[C@@H](CC(C)C)C(=O)[C@@]1(C)CO1 [Carfilzomib],32.1
20,Cc1ccc(-n2[nH]c(C)c(NN=C3C=CC=C(c4cccc(C(=O)O)c4)C3=O)c2=O)cc1C [Eltrombopag] + CC(C)C[C@H](NC(=O)[C@H](CCc1ccccc1)NC(=O)CN1CCOCC1)C(=O)N[C@@H](Cc1ccccc1)C(=O)N[C@@H](CC(C)C)C(=O)[C@@]1(C)CO1 [Carfilzomib],19.8
